In ChEMBL document CHEMBL1961873, “Compounds: GSK PKIS; Assays: Nanosyn kinase panel” (2012) one finds inhibition data, which are given here for six molecules.

One may read the inhibition as the drop in the measured response relative to a control, in per cent.

Test [1] deals with T1, 3-phosphoinositide-dependent protein kinase 1 (Homo sapiens) (UniProt O15530).
T1 sequence (whole entry): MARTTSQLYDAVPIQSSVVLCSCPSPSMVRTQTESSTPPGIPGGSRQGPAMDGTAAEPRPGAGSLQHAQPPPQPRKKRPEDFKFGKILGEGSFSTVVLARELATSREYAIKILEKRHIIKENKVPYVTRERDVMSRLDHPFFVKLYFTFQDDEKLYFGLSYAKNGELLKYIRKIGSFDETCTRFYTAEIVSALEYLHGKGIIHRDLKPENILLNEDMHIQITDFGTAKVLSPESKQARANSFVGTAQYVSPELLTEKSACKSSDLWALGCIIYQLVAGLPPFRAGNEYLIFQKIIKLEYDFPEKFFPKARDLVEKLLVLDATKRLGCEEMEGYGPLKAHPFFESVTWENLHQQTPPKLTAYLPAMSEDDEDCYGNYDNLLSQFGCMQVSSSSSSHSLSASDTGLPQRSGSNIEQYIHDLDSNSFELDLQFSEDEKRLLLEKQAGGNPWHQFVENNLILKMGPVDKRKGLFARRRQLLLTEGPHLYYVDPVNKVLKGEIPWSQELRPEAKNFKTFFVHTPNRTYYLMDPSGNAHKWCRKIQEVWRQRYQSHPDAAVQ
The following applies: at 0.1 µM.

Test [2] deals with cAMP-dependent protein kinase catalytic subunit alpha (Homo sapiens) (UniProt P17612). Conditions: at 0.1 µM.
Test [3] has the same target. Conditions: at 1 µM.
Test [4] deals with Protein kinase C alpha type (Homo sapiens) (UniProt P17252). Conditions: at 0.1 µM.
Test [5] shares this target. Conditions: at 1 µM.
In test [6] the target is Protein kinase C beta type (Homo sapiens) (UniProt P05771). The following applies: at 0.1 µM.
Sequence of Protein kinase C beta type (Homo sapiens) (P05771 2-671 limits assumed): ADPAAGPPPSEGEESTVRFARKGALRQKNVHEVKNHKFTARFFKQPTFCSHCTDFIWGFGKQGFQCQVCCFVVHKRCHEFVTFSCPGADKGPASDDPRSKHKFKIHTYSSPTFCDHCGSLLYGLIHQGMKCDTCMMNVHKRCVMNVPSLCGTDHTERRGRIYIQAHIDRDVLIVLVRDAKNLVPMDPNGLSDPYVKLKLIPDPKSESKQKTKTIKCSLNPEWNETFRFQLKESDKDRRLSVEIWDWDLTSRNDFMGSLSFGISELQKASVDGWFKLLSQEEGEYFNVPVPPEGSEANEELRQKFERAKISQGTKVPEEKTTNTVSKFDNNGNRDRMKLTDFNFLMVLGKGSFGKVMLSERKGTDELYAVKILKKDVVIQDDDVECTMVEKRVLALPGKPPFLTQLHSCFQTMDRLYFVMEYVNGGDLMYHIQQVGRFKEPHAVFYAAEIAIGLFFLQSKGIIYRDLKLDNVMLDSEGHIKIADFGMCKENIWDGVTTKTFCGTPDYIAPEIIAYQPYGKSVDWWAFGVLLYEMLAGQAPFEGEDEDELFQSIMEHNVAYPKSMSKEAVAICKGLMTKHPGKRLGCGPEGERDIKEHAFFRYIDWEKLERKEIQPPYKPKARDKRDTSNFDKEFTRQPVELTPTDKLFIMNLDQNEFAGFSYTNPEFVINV
The target is the same in test [7]. Conditions: at 1 µM.
Test [8] has as its target Protein kinase C eta type (Homo sapiens) (UniProt P24723). The following applies: at 0.1 µM.
The target is the same in test [9]. Conditions: at 1 µM.
The target in test [10] is Protein kinase C gamma type (Homo sapiens) (UniProt P05129). The following applies: at 0.1 µM.
Test [11] shares this target. The following applies: at 1 µM.
Test [12] has as its target T2, Protein kinase C iota type (Homo sapiens) (UniProt P41743).
T2 sequence (whole entry): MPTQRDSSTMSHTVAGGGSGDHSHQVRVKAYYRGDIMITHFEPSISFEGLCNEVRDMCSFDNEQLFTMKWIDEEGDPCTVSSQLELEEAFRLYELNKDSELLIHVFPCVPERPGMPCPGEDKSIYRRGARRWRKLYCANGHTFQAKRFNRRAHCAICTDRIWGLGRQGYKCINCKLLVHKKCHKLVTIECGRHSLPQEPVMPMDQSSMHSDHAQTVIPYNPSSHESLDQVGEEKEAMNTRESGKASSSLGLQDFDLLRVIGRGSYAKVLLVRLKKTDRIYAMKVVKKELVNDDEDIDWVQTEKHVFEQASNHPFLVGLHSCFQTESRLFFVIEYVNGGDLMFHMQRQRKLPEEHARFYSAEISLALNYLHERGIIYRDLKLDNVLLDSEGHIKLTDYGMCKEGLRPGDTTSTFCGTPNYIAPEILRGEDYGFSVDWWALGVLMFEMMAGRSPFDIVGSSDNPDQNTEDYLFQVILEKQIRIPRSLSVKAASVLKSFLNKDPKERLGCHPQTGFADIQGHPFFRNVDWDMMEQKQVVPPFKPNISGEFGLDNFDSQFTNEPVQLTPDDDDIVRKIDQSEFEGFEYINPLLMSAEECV
Conditions: at 0.1 µM.

The target in test [13] is T2, Protein kinase C iota type (Homo sapiens). The following applies: at 1 µM.
Test [14] addresses Protein kinase C theta type (Homo sapiens) (UniProt Q04759). Conditions: at 0.1 µM.
Test [15] has the same target. Conditions: at 1 µM.
The target of test [16] is Protein kinase C beta type (Homo sapiens) (UniProt P05771). The following applies: at 0.1 µM. The source holds these as a separate data set.
The target is the same in test [17]. Conditions: at 1 µM. The source holds these as a separate data set.
The target in test [18] is T3, Serine/threonine-protein kinase D1 (Homo sapiens) (UniProt Q15139).
T3 sequence (whole entry): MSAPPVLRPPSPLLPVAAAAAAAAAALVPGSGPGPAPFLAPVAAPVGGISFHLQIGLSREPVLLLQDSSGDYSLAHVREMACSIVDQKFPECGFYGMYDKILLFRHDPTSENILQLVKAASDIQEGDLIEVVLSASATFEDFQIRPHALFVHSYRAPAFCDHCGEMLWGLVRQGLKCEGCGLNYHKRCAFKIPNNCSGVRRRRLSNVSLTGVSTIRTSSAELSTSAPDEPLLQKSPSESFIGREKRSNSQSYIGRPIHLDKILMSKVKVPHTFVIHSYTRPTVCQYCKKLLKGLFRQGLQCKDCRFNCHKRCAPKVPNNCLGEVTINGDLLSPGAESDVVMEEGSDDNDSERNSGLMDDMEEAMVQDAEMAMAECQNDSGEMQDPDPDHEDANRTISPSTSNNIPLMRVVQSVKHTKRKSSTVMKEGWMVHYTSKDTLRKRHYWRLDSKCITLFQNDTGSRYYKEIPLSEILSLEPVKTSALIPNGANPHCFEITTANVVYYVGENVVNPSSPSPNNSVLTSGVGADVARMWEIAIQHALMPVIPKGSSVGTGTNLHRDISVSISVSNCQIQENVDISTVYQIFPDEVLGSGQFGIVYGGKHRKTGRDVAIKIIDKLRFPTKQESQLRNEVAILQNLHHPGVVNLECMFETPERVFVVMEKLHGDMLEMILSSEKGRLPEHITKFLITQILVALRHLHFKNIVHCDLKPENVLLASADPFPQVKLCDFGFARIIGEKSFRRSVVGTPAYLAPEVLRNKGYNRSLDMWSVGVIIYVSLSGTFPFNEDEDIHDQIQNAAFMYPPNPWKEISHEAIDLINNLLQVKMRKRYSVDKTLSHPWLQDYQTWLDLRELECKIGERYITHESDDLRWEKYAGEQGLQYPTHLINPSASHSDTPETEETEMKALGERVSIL
Conditions: at 0.1 µM.

The target in test [19] is T3, Serine/threonine-protein kinase D1 (Homo sapiens). Conditions: at 1 µM.
The target in test [20] is T4, Serine/threonine-protein kinase D2 (Homo sapiens) (UniProt Q9BZL6).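 Further: reported percent inhibition values are means, part of the GSK PKIS kinase panel screen.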
T4 sequence (whole entry): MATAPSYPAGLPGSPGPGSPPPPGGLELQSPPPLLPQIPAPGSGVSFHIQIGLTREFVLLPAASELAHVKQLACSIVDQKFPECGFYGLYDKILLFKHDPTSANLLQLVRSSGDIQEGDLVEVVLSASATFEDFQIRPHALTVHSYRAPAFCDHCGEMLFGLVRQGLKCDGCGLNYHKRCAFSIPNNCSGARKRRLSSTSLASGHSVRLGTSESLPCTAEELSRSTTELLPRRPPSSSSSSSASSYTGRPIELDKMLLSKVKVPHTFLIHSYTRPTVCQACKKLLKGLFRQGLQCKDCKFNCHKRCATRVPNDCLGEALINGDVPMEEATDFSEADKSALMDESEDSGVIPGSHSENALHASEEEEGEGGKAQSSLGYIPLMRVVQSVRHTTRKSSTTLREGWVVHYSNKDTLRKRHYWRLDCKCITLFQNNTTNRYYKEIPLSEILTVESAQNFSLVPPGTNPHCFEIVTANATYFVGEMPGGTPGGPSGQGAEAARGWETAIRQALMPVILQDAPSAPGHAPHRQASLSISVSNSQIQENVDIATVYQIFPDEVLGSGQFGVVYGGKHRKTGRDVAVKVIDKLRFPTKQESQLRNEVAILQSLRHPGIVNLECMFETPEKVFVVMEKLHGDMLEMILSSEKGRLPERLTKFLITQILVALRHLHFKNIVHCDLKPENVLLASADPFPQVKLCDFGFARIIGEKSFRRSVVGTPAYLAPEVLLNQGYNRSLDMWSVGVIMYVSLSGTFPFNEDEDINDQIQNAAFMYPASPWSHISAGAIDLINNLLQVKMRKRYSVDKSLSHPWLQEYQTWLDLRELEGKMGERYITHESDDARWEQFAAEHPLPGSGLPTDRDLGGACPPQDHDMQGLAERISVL
Conditions: at 0.1 µM.

Sequence of Protein kinase C eta type (Homo sapiens) (P24723 whole entry): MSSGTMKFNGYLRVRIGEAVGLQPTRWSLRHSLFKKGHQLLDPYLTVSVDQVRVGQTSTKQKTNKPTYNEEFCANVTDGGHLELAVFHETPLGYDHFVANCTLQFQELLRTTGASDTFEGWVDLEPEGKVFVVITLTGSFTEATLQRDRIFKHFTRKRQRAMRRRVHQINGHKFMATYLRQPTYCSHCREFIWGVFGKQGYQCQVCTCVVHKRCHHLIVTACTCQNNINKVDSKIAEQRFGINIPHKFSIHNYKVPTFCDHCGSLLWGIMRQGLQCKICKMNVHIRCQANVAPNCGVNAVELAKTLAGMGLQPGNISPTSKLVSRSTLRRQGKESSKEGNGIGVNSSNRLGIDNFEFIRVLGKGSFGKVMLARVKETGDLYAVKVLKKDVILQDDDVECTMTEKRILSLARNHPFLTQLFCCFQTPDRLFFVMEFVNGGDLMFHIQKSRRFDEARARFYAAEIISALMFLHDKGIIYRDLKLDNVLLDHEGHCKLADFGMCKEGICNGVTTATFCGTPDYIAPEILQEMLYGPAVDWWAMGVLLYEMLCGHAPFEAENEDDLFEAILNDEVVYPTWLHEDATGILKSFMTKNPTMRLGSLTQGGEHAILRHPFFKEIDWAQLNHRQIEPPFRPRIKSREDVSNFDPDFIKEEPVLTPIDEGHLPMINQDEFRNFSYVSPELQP
Sequence of Protein kinase C theta type (Homo sapiens) (Q04759 whole entry, looked up): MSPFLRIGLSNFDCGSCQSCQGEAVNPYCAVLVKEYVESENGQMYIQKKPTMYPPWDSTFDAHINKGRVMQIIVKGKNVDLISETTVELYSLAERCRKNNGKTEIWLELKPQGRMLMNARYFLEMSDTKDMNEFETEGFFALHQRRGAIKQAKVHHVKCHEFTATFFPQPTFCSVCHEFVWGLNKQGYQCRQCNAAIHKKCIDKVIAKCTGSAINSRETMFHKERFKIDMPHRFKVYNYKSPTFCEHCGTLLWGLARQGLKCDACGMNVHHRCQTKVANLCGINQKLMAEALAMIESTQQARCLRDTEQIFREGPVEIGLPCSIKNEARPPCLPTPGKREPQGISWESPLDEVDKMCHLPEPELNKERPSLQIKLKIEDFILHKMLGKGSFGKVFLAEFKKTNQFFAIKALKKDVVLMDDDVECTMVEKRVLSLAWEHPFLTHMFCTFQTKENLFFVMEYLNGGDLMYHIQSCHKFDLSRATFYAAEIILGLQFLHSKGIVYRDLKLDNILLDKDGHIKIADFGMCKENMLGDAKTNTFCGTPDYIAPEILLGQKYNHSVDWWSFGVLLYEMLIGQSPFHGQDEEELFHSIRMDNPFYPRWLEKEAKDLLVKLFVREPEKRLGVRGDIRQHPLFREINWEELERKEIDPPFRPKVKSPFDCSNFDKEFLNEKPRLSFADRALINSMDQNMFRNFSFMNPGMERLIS

On to `CCn1c(-c2nonc2N)nc2ccc(F)cc21`, for which the inhibition in [1] is -0.67%; in test [2], 2.75%; in test [3], 6.34%; in [4], 1%; in test [5], 1.33%; in [6], 2.61%. For the same molecule, the inhibition in [7] was found to be 15.6%; in test [8] it was 6.39%; in [9], 26.6%; in [10] it was 4.75%; in test [11], 5.71%; in test [12], 2.23%. Also, the inhibition was determined as 1.51% in test [13]; 4.58% in [14]; 6.97% in test [15]; 1.15% in [16]; 4.26% in test [17]; 4.58% in [18]. Moreover, the inhibition came out at 6.64% in test [19] and 5.68% in [20].

Consider `COc1cc(Nc2nccc(-c3cnn4ncccc34)n2)cc(OC)c1`, for which the inhibition in [1] was determined as 3.22%; in test [2] it was 2.46%; in [3] it was 10.7%; in [4], 12.4%; in [5] it was 64%; in test [6], 0.12%. In addition, the inhibition is 8.95% in [7]; 3.16% in test [8]; 3.86% in test [9]; 0.71% in test [10]; 16.8% in test [11]; -0.04% in [12]. In addition, the inhibition in test [13] was 0.62%; in [14] it was 0.09%; in test [15] it was 6.77%; in test [16], 1.8%; in test [17] it was 16.9%; in test [18], 1.77%. The figures for the inhibition in test [19] and in [20] were 16.4% and 2.57%, respectively.

On to `Oc1cccc(-c2nc(-c3ccccc3)[nH]c2-c2ccncc2)c1`, for which the inhibition in [1] is 4.03%; in [2], 2.46%; in test [3], 6.88%; in test [4], 0.69%; in test [5] it was 3.01%; in test [6], 2.07%. The inhibition was determined as 8.23% in [7]; 2.41% in [8]; 9.76% in test [9]; 2.86% in [10]; 5.82% in [11]; 1.08% in test [12]. Moreover, the inhibition in test [13] stood at 0.18%; in test [14], 2.11%; in test [15] it was 3.65%; in test [16], 0.99%; in test [17], 7.1%; in test [18], 3.05%. For the same molecule, the inhibition is 5.51% in test [19] and 3.64% in test [20].

On to `CC(C)c1ccc2c(c1)NC(=O)/C2=N/Nc1ccc(S(N)(=O)=O)cc1`, for which the inhibition in test [1] is 0.82%; in test [2], 1.46%; in test [3] it was 0.47%; in test [4], -0.57%; in test [5], 0.11%; in test [6], -0.04%. The inhibition in [7] was -5.38%; in [8] it was 2.07%; in [9] it was -1.13%; in test [10], -0.1%; in [11], -0.76%; in test [12], -1.39%. The inhibition in [13] was -2.44%; in [14], -0.41%; in test [15], -0.44%; in [16] it was -0.24%; in test [17], 0.73%; in test [18], 0.07%. For the same molecule, the inhibition is 0.8% in [19] and -0.15% in test [20].

As for `Cc1ccc(O)cc1Nc1ccnc2ccc(S(C)(=O)=O)cc12`, the inhibition came out at 1.13% in [1]; 3.25% in test [2]; 11.9% in test [3]; 1.78% in test [4]; 11.2% in [5]; 1.93% in test [6]. Also, the inhibition in test [7] was 4.87%; in test [8], 2.56%; in [9], 6.46%; in [10] it was 0.83%; in test [11], 4.87%; in test [12], 3.04%. Moreover, the inhibition was 1.3% in [13]; 3.39% in [14]; 7.6% in test [15]; 2.21% in test [16]; 4.59% in test [17]; 5.19% in [18]. Further, the inhibition in test [19] came to 24.7%; in [20], 7.07%.

With `c1ccc(Nc2ncc(-c3ccccc3)o2)cc1`, the inhibition in [1] was 4.59%; in [2] it was 2.19%; in [3] it was 3.41%; in test [4] it was 1.37%; in [5], 2.47%; in [6], -0.26%. The inhibition is -0.49% in test [7]; 2.48% in test [8]; 5.31% in test [9]; 2.57% in test [10]; 4.48% in [11]; 1.64% in test [12]. Besides, the inhibition in test [13] worked out at 0.9%; in test [14], 1.93%; in [15] it was 2.27%; in test [16], 1.46%; in test [17], 2.63%; in [18], 4.37%. Also, the inhibition in [19] came to 7.71%; in test [20], 4.47%.
